Results: PubChem BioAssay (NCATS)
Inconclusive results are not listed. Active and inactive are the calls of the source. Unless noted, calls follow the shape of the dose curve; as a rule, active = well fitted curve in the direction sought with a large enough effect; inconclusive = small, poorly fitted or top-dose-only effect, or another doubt; inactive = no such curve, though single readings can be large; an effect the other way counts as inactive or inconclusive.

Legend:
[1] = biological target: Beta-2 adrenergic receptor (Homo sapiens) (UniProt P07550); assay: qHTS validation assay of beta-arrestin-biased ligands of beta2-adrenergic receptor (AID 485366); also: 0% is about no effect
In short: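 Screening used a titration range of up to 46 microM in a beta-arrestin recruitment Tango luciferase assay. Cells in 1% FBS medium were treated 18 hr at 37 degrees C, and luminescence was normalized to %Activity.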

[2] = biological target: ATP-dependent 6-phosphofructokinase (Trypanosoma brucei brucei) (UniProt O15648); assay: qHTS Validation Assay to Find Inhibitors of T. brucei phosphofructokinase (AID 485368); also: potency is read from the fitted curve at half-maximal effect
In short: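 PFK-generated ADP was measured after 45 min at room temperature using ADP-Glo. The reaction contained 0.5 mM F6P and 0.1 mM ATP.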

[3] = Quantitative high throughput screen for delayed death inhibitors of the malarial parasite plastid, 96 hour incubation (AID 488745); also: nearly all actives have a fitted effect of over 70% in size; also: potency is read from the fitted curve at half-maximal effect
In short: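 Luciferase-expressing P. falciparum, infected RBCs 2% Hct/0.1% parasitemia (final); 96 h cpd exposure, 37 C, 5% CO2; RPMI 1640 + 0.5% Albumax, bicarbonate, gentamycin. Readout: luminescence loss = growth inhibition.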

[4] = Quantitative high throughput screen for delayed death inhibitors of the malarial parasite plastid, 48 hour incubation (AID 488752); also: nearly all actives have a fitted effect of over 65% in size; also: potency is read from the fitted curve at half-maximal effect
In short: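 Luciferase-expressing P. falciparum in RBCs, 2% Hct, 0.1% parasitemia final; RPMI 1640 + 0.5% Albumax; 48 h, 37 C, 5% CO2; luminescence readout, signal drop = growth inhibition.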

[5] = biological target: Thioredoxin reductase 1, cytoplasmic (Rattus norvegicus) (UniProt O89049); assay: qHTS Assay for Substrates of Mammalian Selenoprotein Thioredoxin Reductase 1 (TrxR1) (AID 488772);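 also: series mostly up to about 57 µM; 0% is about no effect; a drop in NADPH fluorescence below the no-compound background marks a TrxR1 substrate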
In short: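 In this dual-purpose format, potential substrates are identified from the first fluorescence read after selenite addition, not from the 8-minute delta. Rat enzyme is preincubated with NADPH and then with compound at ~22 deg C.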

[6] = biological target: Flap endonuclease 1 (Homo sapiens) (UniProt P39748); assay: qHTS Validation Assay for the Inhibitors of Human Flap endonuclease 1 (FEN1) (AID 488816); also: potency is read from the fitted curve at half-maximal effect
In short: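 Steps: add FEN1 (10 nM reagent) or buffer only; pin compounds; hold 15 min at room temperature; start with substrate, 50 nM final; read at 0 and 15 min; correct, normalize and fit a four-parameter Hill curve.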

[7] = biological target: M-phase phosphoprotein 8 (Homo sapiens) (UniProt Q99549); assay: qHTS Validation Assay for Inhibitors for MPP8 Chromodomain Interactions with Methylated Histone Tails (AID 488949); also: nearly all actives have a fitted effect of over 55% in size; also: potency is read from the fitted curve at half-maximal effect
In short: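 Chemiluminescent proximity assay: histidine-tag capture via nickel acceptor beads, biotin peptide via streptavidin donor beads. Protein and peptide each at 50 nM, pH 7.4, with 30 min incubations at room temperature for complex formation, compound exposure and bead binding.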

[8] = biological target: Chromobox protein homolog 1 (Homo sapiens) (UniProt P83916); assay: qHTS Validation Assay for Inhibitors of HP1-beta Chromodomain Interactions with Methylated Histone Tails (AID 488953); also: nearly all actives have a fitted effect of over 50% in size; also: potency is read from the fitted curve at half-maximal effect
In short: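 AlphaScreen proximity readout: streptavidin donor and Ni-chelate acceptor beads, 10 ug/mL final, 30 min dark, RT. Complex of 50 nM HP1-beta and 50 nM b-H3(1-18)K9me3 formed 30 min, then compound-treated 30 min; PBS pH 7.4/0.01% Tween-20.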

[9] = biological target: Methanococcus maripaludis chaperonin (MmCpn) (UniProt Q6LX38); assay: High-Throughput Screening for Modulators of Cytosolic Chaperonin Activity: MmCpn Primary Screen (AID 488978); also: 0% is about no effect
In short: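 HTRF readout (320 nm excitation, 590/665 nm emission) of ADP generated by 50 nM MmCpn hydrolysing 30 uM ATP during 10 min at 37C; compound preincubated 5 min RT.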

[10] = biological target: Transient receptor potential cation channel subfamily V member 1 (Homo sapiens) (UniProt Q8NER1); assay: HTS Assay for Compounds that Act as Enhancers of the Vanilloid Receptor 1 (AID 488979); also: 0% is about no effect
In short: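 TRPV1-expressing cells loaded with Fluo-8 calcium dye; compounds added and calcium influx read kinetically for 3 min (agonist phase), then capsaicin at EC20 added and read 2 min more for enhancement. Fluorescence ex 480/em 520 nm.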

[11] = biological target: Thyrotropin receptor (Homo sapiens) (UniProt P16473); assay: qHTS Assay for Antagonists of the Thyroid Stimulating Hormone Receptor (AID 488980); also: series mostly up to about 58 µM; 0% is about no effect
In short: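 Inhibition of TSH-stimulated cAMP accumulation was quantified by homogeneous time-resolved FRET in TSHR-transfected HEK293 cells. Agonist: TSH, 4 nM final (EC80).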

[12] = biological target: D(1A) dopamine receptor (Homo sapiens) (UniProt P21728); assay: HTS Assay for Allosteric Agonists of the Human D1 Dopamine Receptor: Primary Screen for Potentiators (AID 488982); also: 0% is about no effect
In short: (§1)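 Tetracycline-induced HEK293 T-REx cells force-coupled to calcium signalling were incubated overnight at 30 C and dye-loaded at room temperature. Calcium flux over 180 s after compound addition flagged agonists; a further 180 s read after EC20 dopamine flagged potentiators.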

[13] = biological target: D(1A) dopamine receptor (Homo sapiens) (UniProt P21728); assay: HTS Assay for Allosteric Agonists of the Human D1 Dopamine Receptor: Primary Screen for Antagonists (AID 488983);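 also: calcium flux response to an EC80 dopamine challenge measured with no-wash dye; % is scaled to controls: 0 for no effect and ±100 for the full control effect; nearly all actives have a fitted effect of over 65% in size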
In short: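 Calcium flux readout, no-wash dye, inducible HEK293 T-REx D1 line (force-coupled). Compound added after 10 s baseline, 180 s kinetic read; then dopamine at EC80, further 180 s read.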

[14] = Validation screen for small molecules that induce genotoxicity in human embryonic kidney (HEK293T) cells expressing luciferase-tagged ELG1 (AID 493106); also: 0% is about no effect
In short: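 qHTS format; 2,000 HEK293T ELG1-luc cells/well; 23 nL compound via pin tool; 16 hr, 37 °C/5% CO2; ONE-Glo, 30 min RT; luminescence read.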

[15] = biological target: ATPase family AAA domain-containing protein 5 (Homo sapiens) (UniProt Q96QE3); assay: Validation screen for small molecules that inhibit ELG1-dependent DNA repair in human embryonic kidney (HEK293T) cells expressing luciferase-tagged ELG1 (AID 493107);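 also: cells co-treated with the DNA-damaging agent 5-fluorouridine alongside compound; series mostly up to about 46 µM; % is scaled to controls: 0 for no effect and ±100 for the full control effect; inhibitors lower the ELG1-luciferase luminescence signal; nearly all actives have a fitted effect of over 70% in size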
In short: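 ELG1-luciferase HEK293T reporter; 5-fluorouridine + compound/DMSO, 16 hr, 37 °C, 5% CO2; ONE-Glo 30 min RT; luminescence read, qHTS format.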

[16] = biological target: Thyrotropin-releasing hormone receptor (Homo sapiens) (UniProt P34981); assay: qHTS for Small Molecule Agonists and Allosteric Enhancers of Human TRH Receptor: Validation Screen for Agonists (AID 493127;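 active = calcium activation more than 3 SD above the typical response in the agonist read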;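 also: intracellular calcium rise by fluo-8 fluorescence before TRH EC20 addition; 0% is about no effect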); settings: TRH receptor agonist cell assay; at 2 µM; hits give high values
In short: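 Read-out: intracellular calcium release measured kinetically by FDSS (fluo-8, ex 480/em 530 nm), 1 reading/s after a 10-cycle baseline. TRHR cells, 2000/well, cultured 18 h at 33.5C, dye-loaded at room temp. Compound-evoked positive calcium signal flags agonists.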

[17] = biological target: Thioredoxin reductase 1, cytoplasmic (Rattus norvegicus) (UniProt O89049); assay: qHTS Assay for Inhibitors of Mammalian Selenoprotein Thioredoxin Reductase 1 (TrxR1) (AID 488773); settings: Potency: inhibition;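 also: drop in NADPH fluorescence over an 8 min run after selenite addition; series mostly up to about 57 µM; % is scaled to controls: 0 for no effect and ±100 for the full control effect; nearly all actives have a fitted effect of over 40% in size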
In short: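 Inhibition is scored from the loss of NADPH fluorescence between first and last reads of an 8-min kinetic run. Selenite (400 uM) was the substrate, added after 15 min compound preincubation at room temperature.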

[18] = biological target: D(1A) dopamine receptor (Homo sapiens) (UniProt P21728); assay: HTS Assay for Allosteric Agonists of the Human D1 Dopamine Receptor: Primary Screen for Agonists (AID 488981); also: 0% is about no effect
In short: as §1

Sequence of Beta-2 adrenergic receptor (Homo sapiens) (P07550 whole entry, looked up): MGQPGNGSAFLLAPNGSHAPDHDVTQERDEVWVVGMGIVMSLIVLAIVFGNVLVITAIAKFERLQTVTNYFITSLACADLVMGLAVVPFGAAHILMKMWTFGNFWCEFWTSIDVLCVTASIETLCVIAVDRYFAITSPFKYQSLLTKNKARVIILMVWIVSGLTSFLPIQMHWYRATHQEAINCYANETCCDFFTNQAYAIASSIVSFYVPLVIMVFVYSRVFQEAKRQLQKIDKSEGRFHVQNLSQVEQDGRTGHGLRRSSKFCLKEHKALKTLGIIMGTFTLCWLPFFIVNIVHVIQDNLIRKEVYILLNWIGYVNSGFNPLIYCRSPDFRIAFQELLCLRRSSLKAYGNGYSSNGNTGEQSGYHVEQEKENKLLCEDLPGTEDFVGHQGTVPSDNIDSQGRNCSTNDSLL
Sequence of Transient receptor potential cation channel subfamily V member 1 (Homo sapiens) (Q8NER1 whole entry, looked up): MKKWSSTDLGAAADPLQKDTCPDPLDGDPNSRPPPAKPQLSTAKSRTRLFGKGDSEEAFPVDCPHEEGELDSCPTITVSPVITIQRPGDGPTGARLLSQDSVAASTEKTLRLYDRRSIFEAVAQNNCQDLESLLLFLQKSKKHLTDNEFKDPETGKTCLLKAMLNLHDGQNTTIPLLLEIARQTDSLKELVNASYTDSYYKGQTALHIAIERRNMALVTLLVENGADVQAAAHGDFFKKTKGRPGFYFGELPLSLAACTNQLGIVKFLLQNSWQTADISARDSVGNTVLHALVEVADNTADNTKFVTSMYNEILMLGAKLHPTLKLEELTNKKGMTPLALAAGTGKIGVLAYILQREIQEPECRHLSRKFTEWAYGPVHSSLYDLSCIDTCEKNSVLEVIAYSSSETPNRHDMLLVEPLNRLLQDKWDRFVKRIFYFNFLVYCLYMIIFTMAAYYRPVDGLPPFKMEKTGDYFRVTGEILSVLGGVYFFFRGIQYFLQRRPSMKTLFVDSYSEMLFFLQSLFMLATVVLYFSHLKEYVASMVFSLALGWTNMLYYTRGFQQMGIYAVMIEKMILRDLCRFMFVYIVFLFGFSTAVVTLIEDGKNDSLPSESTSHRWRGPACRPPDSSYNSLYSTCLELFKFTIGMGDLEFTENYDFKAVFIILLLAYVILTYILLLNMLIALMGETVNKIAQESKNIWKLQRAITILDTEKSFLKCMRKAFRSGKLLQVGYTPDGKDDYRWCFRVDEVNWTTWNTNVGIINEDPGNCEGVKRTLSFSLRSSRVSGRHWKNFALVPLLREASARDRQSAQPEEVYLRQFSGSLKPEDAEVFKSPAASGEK
Sequence of Thyrotropin receptor (Homo sapiens) (P16473 whole entry, looked up): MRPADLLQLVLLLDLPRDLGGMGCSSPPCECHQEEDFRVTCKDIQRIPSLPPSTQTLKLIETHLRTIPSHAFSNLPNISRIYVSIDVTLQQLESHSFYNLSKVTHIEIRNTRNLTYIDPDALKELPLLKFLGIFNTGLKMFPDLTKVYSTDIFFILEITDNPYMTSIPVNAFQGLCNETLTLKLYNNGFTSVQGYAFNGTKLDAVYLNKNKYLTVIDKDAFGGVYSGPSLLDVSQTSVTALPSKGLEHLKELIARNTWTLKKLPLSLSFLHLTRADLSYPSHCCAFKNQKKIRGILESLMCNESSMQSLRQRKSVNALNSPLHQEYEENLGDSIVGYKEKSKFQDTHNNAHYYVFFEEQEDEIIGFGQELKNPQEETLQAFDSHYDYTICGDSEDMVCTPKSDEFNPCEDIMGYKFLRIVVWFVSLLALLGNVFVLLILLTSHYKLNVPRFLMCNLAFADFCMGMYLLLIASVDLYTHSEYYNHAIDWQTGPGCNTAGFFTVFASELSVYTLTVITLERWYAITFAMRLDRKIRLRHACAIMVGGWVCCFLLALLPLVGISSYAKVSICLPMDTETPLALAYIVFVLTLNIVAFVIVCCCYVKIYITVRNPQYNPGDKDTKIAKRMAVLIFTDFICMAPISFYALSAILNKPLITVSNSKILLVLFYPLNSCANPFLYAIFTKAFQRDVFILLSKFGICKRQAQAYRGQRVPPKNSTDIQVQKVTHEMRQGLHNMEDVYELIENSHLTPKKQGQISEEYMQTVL
Sequence of Flap endonuclease 1 (Homo sapiens) (P39748 whole entry, looked up): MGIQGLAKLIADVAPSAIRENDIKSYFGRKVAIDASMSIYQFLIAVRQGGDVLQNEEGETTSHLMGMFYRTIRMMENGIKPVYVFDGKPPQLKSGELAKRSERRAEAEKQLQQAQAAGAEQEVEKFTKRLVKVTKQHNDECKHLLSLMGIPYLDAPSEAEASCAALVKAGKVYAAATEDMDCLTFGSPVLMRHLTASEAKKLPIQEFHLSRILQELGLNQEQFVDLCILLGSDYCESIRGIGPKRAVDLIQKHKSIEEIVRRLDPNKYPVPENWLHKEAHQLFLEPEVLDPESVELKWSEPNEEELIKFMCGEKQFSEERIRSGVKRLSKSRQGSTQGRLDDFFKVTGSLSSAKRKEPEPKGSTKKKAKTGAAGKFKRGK
Sequence of Methanococcus maripaludis chaperonin (MmCpn) (Q6LX38 1-543): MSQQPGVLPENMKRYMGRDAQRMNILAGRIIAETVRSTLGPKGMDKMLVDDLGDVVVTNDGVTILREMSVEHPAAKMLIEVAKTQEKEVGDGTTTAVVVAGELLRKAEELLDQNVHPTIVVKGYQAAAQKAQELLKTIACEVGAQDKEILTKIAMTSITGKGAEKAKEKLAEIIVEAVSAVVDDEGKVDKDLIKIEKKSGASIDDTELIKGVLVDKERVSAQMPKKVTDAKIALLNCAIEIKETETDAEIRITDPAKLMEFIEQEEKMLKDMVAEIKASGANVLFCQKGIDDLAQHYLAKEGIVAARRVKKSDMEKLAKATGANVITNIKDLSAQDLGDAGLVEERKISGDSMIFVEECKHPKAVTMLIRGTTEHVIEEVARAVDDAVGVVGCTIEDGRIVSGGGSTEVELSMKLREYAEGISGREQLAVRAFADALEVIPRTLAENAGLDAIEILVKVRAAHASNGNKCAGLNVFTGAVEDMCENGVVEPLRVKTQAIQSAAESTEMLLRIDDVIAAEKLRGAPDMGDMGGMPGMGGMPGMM
Sequence of Thioredoxin reductase 1, cytoplasmic (Rattus norvegicus) (O89049 whole entry, looked up): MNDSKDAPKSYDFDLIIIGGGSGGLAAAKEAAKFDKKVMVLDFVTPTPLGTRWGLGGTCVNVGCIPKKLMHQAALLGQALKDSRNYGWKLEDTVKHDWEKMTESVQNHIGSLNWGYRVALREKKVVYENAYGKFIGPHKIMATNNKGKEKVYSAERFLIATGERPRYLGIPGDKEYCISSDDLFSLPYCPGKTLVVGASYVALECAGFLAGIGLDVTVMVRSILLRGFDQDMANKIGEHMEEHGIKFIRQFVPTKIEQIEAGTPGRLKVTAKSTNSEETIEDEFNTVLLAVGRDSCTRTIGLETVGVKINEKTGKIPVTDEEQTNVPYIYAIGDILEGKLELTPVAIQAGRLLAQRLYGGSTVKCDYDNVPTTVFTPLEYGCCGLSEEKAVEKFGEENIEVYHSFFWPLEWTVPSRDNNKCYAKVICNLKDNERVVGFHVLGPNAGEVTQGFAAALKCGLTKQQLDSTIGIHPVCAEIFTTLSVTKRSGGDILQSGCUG
Sequence of ATP-dependent 6-phosphofructokinase (Trypanosoma brucei brucei) (O15648 whole entry, looked up): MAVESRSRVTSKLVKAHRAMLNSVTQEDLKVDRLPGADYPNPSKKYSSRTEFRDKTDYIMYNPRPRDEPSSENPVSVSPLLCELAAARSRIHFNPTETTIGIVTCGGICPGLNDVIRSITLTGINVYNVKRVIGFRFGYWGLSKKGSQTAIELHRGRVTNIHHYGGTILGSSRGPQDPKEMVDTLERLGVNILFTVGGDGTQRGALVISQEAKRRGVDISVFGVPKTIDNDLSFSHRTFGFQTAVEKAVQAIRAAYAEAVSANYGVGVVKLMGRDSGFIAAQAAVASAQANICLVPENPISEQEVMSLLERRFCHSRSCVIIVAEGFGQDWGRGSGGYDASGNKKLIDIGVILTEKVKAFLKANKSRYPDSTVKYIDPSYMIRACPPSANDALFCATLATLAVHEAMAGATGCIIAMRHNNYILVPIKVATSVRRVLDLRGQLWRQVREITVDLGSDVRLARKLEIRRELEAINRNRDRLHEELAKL
Sequence of D(1A) dopamine receptor (Homo sapiens) (P21728 whole entry, looked up): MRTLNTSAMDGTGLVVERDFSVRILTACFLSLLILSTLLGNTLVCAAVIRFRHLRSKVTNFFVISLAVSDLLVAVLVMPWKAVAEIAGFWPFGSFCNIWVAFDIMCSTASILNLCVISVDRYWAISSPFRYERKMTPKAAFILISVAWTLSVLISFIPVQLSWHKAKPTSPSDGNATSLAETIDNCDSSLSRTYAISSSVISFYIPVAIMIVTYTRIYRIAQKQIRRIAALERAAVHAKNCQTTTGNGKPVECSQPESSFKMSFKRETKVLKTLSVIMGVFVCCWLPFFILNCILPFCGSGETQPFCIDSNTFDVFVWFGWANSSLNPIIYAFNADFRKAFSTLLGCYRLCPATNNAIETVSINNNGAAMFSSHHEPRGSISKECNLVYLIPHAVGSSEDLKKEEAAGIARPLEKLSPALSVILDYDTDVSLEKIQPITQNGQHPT
Sequence of Thyrotropin-releasing hormone receptor (Homo sapiens) (P34981 whole entry, looked up): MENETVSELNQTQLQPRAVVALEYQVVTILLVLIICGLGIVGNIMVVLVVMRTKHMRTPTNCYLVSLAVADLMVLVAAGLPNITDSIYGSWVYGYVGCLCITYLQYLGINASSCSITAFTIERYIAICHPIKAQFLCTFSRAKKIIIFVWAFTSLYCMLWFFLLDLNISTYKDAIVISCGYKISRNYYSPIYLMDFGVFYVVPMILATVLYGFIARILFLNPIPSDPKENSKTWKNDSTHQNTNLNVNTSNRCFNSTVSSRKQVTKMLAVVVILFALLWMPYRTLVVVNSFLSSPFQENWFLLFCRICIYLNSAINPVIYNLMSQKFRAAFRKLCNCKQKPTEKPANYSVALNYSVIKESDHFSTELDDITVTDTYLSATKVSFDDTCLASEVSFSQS
Sequence of Chromobox protein homolog 1 (Homo sapiens) (P83916 whole entry, looked up): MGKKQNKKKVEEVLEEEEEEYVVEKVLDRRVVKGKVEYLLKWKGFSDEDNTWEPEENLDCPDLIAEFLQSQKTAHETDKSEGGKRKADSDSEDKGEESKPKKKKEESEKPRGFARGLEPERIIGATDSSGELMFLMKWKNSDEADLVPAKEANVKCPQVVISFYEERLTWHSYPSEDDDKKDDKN

COCc1nc2c([nH]1)c(=O)n(C)c(=O)n2CC(C)C
inactive: outcome [1] | Potency [2] | Potency [3] | Potency [4] | outcome [5] | Potency [6] | Potency [7] | Potency [8] | outcome [9] | outcome [10] | outcome [11] | Potency [12] | Potency [13] | Potency [14] | Potency [15] | activation [16] 0.875%

NC(N)=[N+]1CCc2ccccc2C1
inactive: outcome [1] | Potency [2] | Potency [3] | Potency [4] | outcome [5] | Potency [17] | Potency [7] | Potency [8] | outcome [9] | outcome [10] | outcome [11] | Potency [18] | Potency [13] | Potency [14] | Potency [15] | activation [16] -0.125%

CC(/C=C/c1cccc(Oc2ccc(F)cc2)c1)N(O)C(N)=O (configuration not stated)
inactive: outcome [1] | Potency [2] | Potency [3] | outcome [5] | Potency [17] | Potency [6] | Potency [7] | Potency [8] | outcome [9] | outcome [10] | outcome [11] | Potency [18] | Potency [12] | Potency [13] | activation [16] 1%

CC(C)C[C@H](NC(=O)[C@H](O)[C@H](N)Cc1ccccc1)C(=O)O
inactive: outcome [1] | Potency [2] | Potency [3] | Potency [4] | outcome [5] | Potency [6] | Potency [7] | Potency [8] | outcome [9] | outcome [10] | outcome [11] | Potency [18] | Potency [12] | Potency [13] | Potency [14] | Potency [15] | activation [16] -0.0625%

N[C@H](C(=O)O)[C@H](O)C(=O)O
inactive: outcome [1] | Potency [2] | Potency [3] | Potency [4] | outcome [5] | Potency [6] | Potency [7] | Potency [8] | outcome [9] | outcome [10] | outcome [11] | Potency [18] | Potency [12] | Potency [13] | Potency [14] | activation [16] 0.0625%

CC(C)Cn1c(=O)n(C)c(=O)c2[nH]cnc21
inactive: outcome [1] | Potency [2] | Potency [3] | Potency [4] | outcome [5] | Potency [17] | Potency [7] | Potency [8] | outcome [9] | outcome [10] | outcome [11] | Potency [18] | Potency [12] | Potency [14] | activation [16] 0.875%

Cc1nc(N=Nc2cc(S(=O)(=O)O)c3cc([N+](=O)[O-])cc(S(=O)(=O)O)c3c2)c(COP(=O)(O)O)c(C=O)c1O
active: Potency [2] 7.57 µM | Potency [6] 23.8 µM | Potency [7] 10 µM | Potency [8] 28.2 µM
inactive: outcome [1] | Potency [3] | Potency [4] | outcome [5] | outcome [9] | outcome [10] | outcome [11] | Potency [18] | Potency [12] | Potency [13] | Potency [14] | Potency [15] | activation [16] 0.25%

CC(C)(C)c1cc(/C=C(\C#N)C(N)=S)cc(C(C)(C)C)c1O
active: Potency [3] 9.28 µM | Potency [4] 8.28 µM | Potency [7] 11.2 µM | Potency [8] 11.2 µM
inactive: outcome [1] | Potency [2] | outcome [5] | outcome [9] | outcome [10] | outcome [11] | Potency [12] | Potency [14] | activation [16] 10.6%

O=c1[nH]c(=O)c2nc3ccccc3nc2[nH]1
inactive: outcome [1] | Potency [2] | Potency [3] | Potency [4] | outcome [5] | Potency [7] | Potency [8] | outcome [9] | outcome [10] | outcome [11] | Potency [12] | Potency [13] | Potency [14] | activation [16] 3.81%

N=S(=O)(O)Cc1noc2ccccc12
inactive: outcome [1] | Potency [2] | Potency [3] | Potency [4] | outcome [5] | Potency [8] | outcome [9] | outcome [10] | outcome [11] | Potency [18] | Potency [12] | Potency [13] | Potency [14] | Potency [15]

N#CC(C#N)=C(N)/C(C#N)=C/c1ccc(O)cc1
inactive: outcome [1] | Potency [2] | Potency [3] | Potency [4] | outcome [5] | Potency [7] | outcome [9] | outcome [11] | Potency [18] | Potency [12] | Potency [13] | Potency [14] | Potency [15] | activation [16] 0.25%

Nn1nnc2ccccc21
inactive: outcome [1] | Potency [2] | Potency [3] | outcome [5] | Potency [17] | Potency [6] | Potency [7] | Potency [8] | outcome [9] | outcome [10] | outcome [11] | Potency [18] | Potency [12] | Potency [13] | Potency [14] | activation [16] 1.12%

NCCCCN=C(N)N
inactive: outcome [1] | Potency [2] | Potency [3] | outcome [5] | Potency [17] | Potency [6] | Potency [7] | Potency [8] | outcome [9] | outcome [10] | outcome [11] | Potency [12] | Potency [13] | Potency [14] | Potency [15] | activation [16] 0.812%

Cn1c(=O)c2[nH]c(-c3ccc(S(=O)(=O)O)cc3)nc2n(C)c1=O
inactive: outcome [1] | Potency [2] | Potency [3] | Potency [4] | outcome [5] | Potency [6] | Potency [8] | outcome [9] | outcome [10] | outcome [11] | Potency [13] | Potency [14] | Potency [15] | activation [16] 0.938%

Nc1nc2ccc(Cl)cc2c2nc(-c3ccco3)nn12
inactive: outcome [1] | Potency [2] | Potency [3] | Potency [4] | outcome [5] | Potency [8] | outcome [9] | outcome [10] | outcome [11] | Potency [18] | activation [16] 0.25%

C=C(C)C1CC=C(C(=O)O)CC1 (configuration not stated)
inactive: outcome [1] | Potency [2] | Potency [3] | Potency [4] | outcome [5] | Potency [17] | Potency [7] | Potency [8] | outcome [9] | outcome [10] | outcome [11] | Potency [18] | Potency [12] | Potency [14] | Potency [15] | activation [16] 1.12%

CC(N)(C(=O)O)c1ccc(C(=O)O)cc1 (configuration not stated)
inactive: outcome [1] | Potency [2] | Potency [3] | outcome [5] | Potency [17] | Potency [6] | Potency [7] | Potency [8] | outcome [9] | outcome [10] | outcome [11] | Potency [18] | Potency [12] | Potency [13] | Potency [14] | Potency [15] | activation [16] 1.12%
